Measured values from PubChem BioAssay (NCI).
The panel holds about 83,000 compounds, 20% with a hit somewhere; the sample as a whole holds those more often.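 A percent growth of 40 corresponds to 60% growth inhibition; 0 means no net growth; -100 means all cells died. Active threshold: below 10.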 Unmarked numbers belong to inactive results. Active and inactive are the calls of the source.

How the values were obtained:
Assay in all cases: NCI-60 one-dose screen, 48 h (100 = growth as untreated, 0 = no growth, -100 = all killed)
Conditions in all cases: 10 µM unless noted
NCI-H23 lung = system: NCI-H23 lung
NCI-H226 lung = system: NCI-H226 lung
NCI-H322M lung = system: NCI-H322M lung
HOP-62 NSCLC = system: HOP-62 NSCLC
NCI-H460 lung = system: NCI-H460 lung
HOP-92 NSCLC = system: HOP-92 NSCLC
NCI-H522 lung = system: NCI-H522 lung
A549/ATCC NSCLC = system: A549/ATCC NSCLC
786-0 renal = system: 786-0 renal
COLO 205 colon = system: COLO 205 colon
DU-145 prostate = system: DU-145 prostate
K-562 leukemia = system: K-562 leukemia
MALME-3M melanoma = system: MALME-3M melanoma
MDA-MB-231 breast = system: MDA-MB-231 breast
RXF 393 renal = system: RXF 393 renal
SF-268 CNS = system: SF-268 CNS
SF-295 CNS = system: SF-295 CNS
SF-539 CNS = system: SF-539 CNS
UACC-257 melanoma = system: UACC-257 melanoma
M14 melanoma = system: M14 melanoma

| SMILES | growth (NCI-H23 lung) | growth (NCI-H226 lung) | growth (NCI-H322M lung) | growth (HOP-62 NSCLC) | growth (NCI-H460 lung) | growth (HOP-92 NSCLC) | growth (NCI-H522 lung) | growth (A549/ATCC NSCLC) | growth (786-0 renal) | growth (COLO 205 colon) | growth (DU-145 prostate) | growth (K-562 leukemia) | growth (MALME-3M melanoma) | growth (MDA-MB-231 breast) | growth (RXF 393 renal) | growth (SF-268 CNS) | growth (SF-295 CNS) | growth (SF-539 CNS) | growth (UACC-257 melanoma) | growth (M14 melanoma) |
| --- | --- | --- | --- | --- | --- | --- | --- | --- | --- | --- | --- | --- | --- | --- | --- | --- | --- | --- | --- | --- |
| Cc1ccc(C(Cc2ccccc2)NCCO)cc1 (stereo not given) | 101% | 97.2% | 96.4% | 80.3% | 105% | 74.8% | 52.3% | 69.2% | 80.8% | 82.1% | 104% | 104% | 97.2% | 103% | 99.2% | 98% | 98.3% | 85.1% | 92% | 87% |
| C[N+](C)(C)Cc1cc(Cl)ccc1O | 97.7% | 98.6% | 87.3% | 101% | 110% | 93.2% | 80.6% | 94.6% | 100% | 107% | 108% | 99.9% | 93.2% | 109% | 110% | 106% | 108% | 102% | 96.5% | 94.8% |
| CCOC(=S)S[C@H]1C[C@@H]2[C@H](CC[C@]3(C)C(=O)CC[C@@H]23)[C@@]2(C)CCC(=O)C=C12 | 101% | 106% | 102% | 112% | 105% | 117% | 95.6% | 107% | 102% | 115% | 103% | 95.3% | 107% | 95.2% | 102% | 95.5% | 95.7% | 99.7% | 101% | 102% |
| N/C(=N\N=C\c1ccc(-c2ccccc2)cc1)N[N+](=O)[O-] | 41% | 73.6% | 52.7% | 38.2% | 16.4% | 51.6% | 18.2% | 38.4% | 40.6% | 24.9% | 33.4% | 14.9% | 43.7% | 66.5% | -4.68% (active) | 49.1% | 7.55% (active) | 9.43% (active) | 65.3% | 25.8% |
| CCCCC1(CCC)C(=O)NC(=S)NC1=O | 100% | 106% | 112% | 99.6% | 108% | 71.4% | 81.7% | 125% | 93.8% | 112% | 119% | 121% | 119% | 113% | 195% | 107% | 102% | 94.9% | 131% | 106% |
| Nc1ccc(Cl)cc1 | 99.3% | 92.1% | 106% | 90.3% | 109% | 85.5% | 89.3% | 78.7% | 97.7% | 95.9% | 102% | 100% | 104% | 104% | 105% | 104% | 99.2% | 96.6% | 86.4% | 99.5% |
| CCN(CC)c1ccc2c(c1)OC(N)=C(C#N)C2c1cc(OC)c2c(c1)OCO2 (stereo not given) | 17.8% | 29% | 47.1% | 42% | 3.22% (active) | 38.2% | -41.7% (active) | 19.8% | 15.5% | -42.8% (active) | -3.69% (active) | 17.5% | 61.1% | 4.28% (active) | 30.9% | 21.3% | 17% | 3.37% (active) | 77.7% | 7.87% (active) |
| COC(=O)[C@@H](C)C[C@H](Cc1ccccc1)NC(=O)c1csc([C@@H](C[C@H](C(C)C)N(C)C(=O)[C@@H](NC(=O)[C@H]2CCCCN2C)C2CC2)OC(C)=O)n1 | 22% | 20.5% | 52.2% | 15.7% | 14.1% | 31.3% | -45.5% (active) | 13% | 21.8% | -69.9% (active) | 2.33% (active) | 9.03% (active) | 63.6% | 23% | 46.9% | 32.8% | 9.01% (active) | -0.629% (active) | 58.3% | 10.8% |
